Lassa entry inh: qHTS for Inhibitors of binding or entry into cells for Lassa Virus. Lassa virus pseudotype entry inhibition, cell reporter. Potency, µM (highest dose often 37.9 µM), for the others: top-dose activity change, negative = inhibition, most hits filed as inhibitors. 300,000 tested, 1.2% active. AID 540256, 2011; calls by dose curve; tested in HEK293 cells; further: potency means the concentration at half of the fitted maximal effect; nearly all actives have a fitted effect of over 50% in size
HCMV antiviral: qHTS Assay for inhibitors of the human cytomegalovirus (HCMV) | 410,000 tested, 4.5% active | activity change, negative = inhibition, % at 57.5 µM | HFF cells, HCMV-luciferase reporter, 72 h; active compounds read low; in the data active means activity change below about -60%; inconclusive means no clear call, values can overlap the other calls; inactive means above about -39%
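Two-dose cell screen: HFF monolayers treated with compounds and infected with luciferase-expressing HCMV at 1 PFU/cell, 72 h at 37C, then lysed for luciferase measurement.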
FMDV antiviral: High Throughput Screening for Foot and Mouth Disease Virus Antivirals. FMDV antiviral cell-based qHTS. Potency, µM (doses to about 57.9 µM), for the others: at the top dose activity change, negative = inhibition, usual class: inhibitors. 410,000 tested, 1.2% active. AID 1159524, 2015; calls by dose curve; tested in HEK293T cells; further: read-out not given here; potency means the concentration at half of the fitted maximal effect; nearly all actives have a fitted effect of over 45% in size
Vaccinia mCherry: qHTS for Stage-Specific Inhibitors of Vaccinia Orthopoxvirus: mCherry Reporter Primary qHTS | Vaccinia virus mCherry reporter infection, fluorescence | Potency, µM (series often up to 36.5 µM), for inactives: top-dose activity change, negative = inhibition, usual class: inhibitors | 310,000 tested, 0.63% active | AID 720579, 2013; calls by dose curve; tested in A549 cells; further: potency means the concentration at half of the fitted maximal effect; nearly all actives have a fitted effect of over 35% in size
Marburg entry inh: qHTS for inhibitors of binding or entry into cells for Marburg Virus; Marburg virus pseudotyped entry inhibition, cell reporter; Potency, µM (doses to about 37.8 µM), without a hit: top-dose activity change, negative = inhibition, actives largely listed as inhibitors; 300,000 tested, 1.8% active; AID 540276, 2011; calls by dose curve; tested in HEK293 cells; further: potency means the concentration at half of the fitted maximal effect
Vaccinia Venus: qHTS for Stage-Specific Inhibitors of Vaccinia Orthopoxvirus: Venus Reporter Primary qHTS. AID 720580, 2013. Vaccinia virus Venus reporter expression, fluorescence. Potency, µM (highest dose often 36.5 µM), for inactives: top-dose activity change, negative = inhibition, hits mostly inhibitors. 330,000 tested, 0.46% active; calls by dose curve; tested in A549 cells; further: potency means the concentration at half of the fitted maximal effect; nearly all actives have a fitted effect of over 30% in size
An asterisk follows results filed as active; i = inactive; ? = inconclusive; . = not tested or not shown; + = active, no number; [ ] = dose if it differs, or a comment. Hits are enriched below; roughly 6.5% of the tested compounds scored in any of these assays. On the % scale 0 is the no-effect control and ±100 the full control effect.

SMILES | Lassa entry inh | HCMV antiviral | FMDV antiviral | Vaccinia mCherry | Marburg entry inh | Vaccinia Venus
COc1ccc(-c2cc(C(F)(F)F)n3ncc(-c4ccccc4)c3n2)cc1 | 0%[46.1 µM] | -35 | -6% | -4%[7.34 µM] | 1%[46.1 µM] | -3%[7.34 µM]
CC(C)(C)OC(=O)N1CCC(c2c(C(=O)N3CCN(c4ccccc4F)CC3)cnn2-c2ccccc2Cl)CC1 | ? | -29 | -23% | -15% | . | -8%
C[C@H](NC(=O)N1CCn2c1nc1ccccc12)C(=O)N1CCCCC1 | . | + | 11% | 5%[7.34 µM] | . | 0%[7.34 µM]
Cc1cccc(NC(=O)N2CCN(Cc3ccc4c(c3)OCO4)CC2)c1C | . | -75* | -21% | . | . | .
COC(=O)Cc1ccc2sc(-c3ccccc3)nc2c1 | ? | 31 | -70% | -10% | 8.2µM* | -10%
CCN=C1NN=C(c2cc(C)n(Cc3ccco3)c2C)CS1 | ? | -84* | 0.079µM* | i | ? | 1%
COc1cc(OC)c(NC(=O)NC(C)c2c(-n3cccc3)sc(C)c2C)cc1Cl (stereo unspecified) | . | ? | -15% | -24% | -19%[46.1 µM] | -16%
CCCOCc1cc(CN2CCN(c3ccccc3OC)CC2)c(O)c2ncccc12 | ? | -100* | -26% | ? | ? | ?
CCC(C)(C)n1nnnc1C(c1cccs1)N1CC=C(c2ccc(F)cc2)CC1 (stereo unspecified) | ? | -63* | . | -23% | 15µM* | -26%
COc1ccc(-c2csc(NC(CO)c3nc4ccccc4n3Cc3ccc(C)cc3)n2)cc1 (stereo unspecified) | . | 4 | 18% | -29% | . | ?
COc1ccccc1N(C)S(=O)(=O)c1ccc(C(=O)OCC(=O)Nc2cc(C)on2)cc1 | -11% | ? | 12% | . | 9% | .
CC1(Cc2ccccc2OC(F)(F)F)C(=O)Nc2cc(-c3ccccc3Cl)ccc21 (stereo unspecified) | . | 0 | -24% | i | . | -14%
CCC1(c2ccc(Cl)cc2)NC(=O)N(CC(=O)NCc2ccc(F)cc2)C1=O (stereo unspecified) | ? | -17 | -14% | -25% | ? | -25%
COc1ccc(N(C(=O)CCl)C(C(=O)NC2CCCCC2)c2cccnc2)cc1 (stereo unspecified) | 13µM* | -102* | 11µM* | 11µM* | ? | 2.8µM*
COc1ccc(S(=O)(=O)Nc2ccc(O)c3ccccc23)cc1 | ? | -104* | -17% | -12% | 0% | -1%
CCCCN(CC)CCCNC(=S)Nc1ccc2nc(N3CCN(CC)CC3)cc(C)c2c1 | ? | -29 | 0% | -19% | 3.5µM* | -17%
C[N+](C)(C)CCC(=O)c1cccc2ccccc12 | . | . | -20% | ? | 4.5µM* | ?
C[C@H]1CNC(=O)c2c(C(=O)Nc3ccc(CNC(=O)OC(C)(C)C)cc3)ncn21 | . | ? | 28µM* | ? | . | ?
CCc1ccc(NC(=O)C2CCN(c3nnc(-n4c(C)ccc4C)s3)CC2)cc1 | -1%[46.1 µM] | 27 | ? | -21% | 2%[46.1 µM] | -16%
Cc1ccc(C2CC(=O)C=C(NCc3ccccc3)C2)cc1 (stereo unspecified) | ? | -13 | -18% | -15% | -30% | ?
O=C(O)Cc1c[nH]c2ccccc12 | . | . | -14% | 6% | . | 2%
COc1cc(C(=O)NNC(=O)c2ccc3c(c2)OCCO3)cc(OC)c1OC | ? | -12 | 4% | i | -6% | -7%
CCC(=O)N1CCc2cc(S(=O)(=O)NCCC(=O)Nc3ccc(OC)c(Cl)c3)ccc21 | -23%[46.1 µM] | -14 | 0% | -8%[7.34 µM] | -1%[46.1 µM] | -9%[7.34 µM]
COC(=O)c1ccc(Nc2nc(N3CCOCC3)nc(N3CCOCC3)n2)cc1 | ? | 23 | -11% | i | 2µM* | -14%
CC(C)(C)SCCNC(=O)c1ccccc1 | ? | 119 | 19% | . | -4% | ?
Cc1ccc(S(=O)(=O)N(CC(=O)N2CCCCCC2)c2ccccc2F)cc1 | 10µM* | -62* | 29% | i | 11%[46.1 µM] | -8%

Source: PubChem BioAssay
